# According to paper PMC7862700, “An all-to-all approach to the identification of sequence-specific readers for epigenetic DNA modifications on cytosine”:
# Assays:
# Assay in all cases: DAPPL (digital affinity profiling via proximity ligation, sequencing); 10 mM Tris-HCl pH 7.5, 50 mM NaCl, 1 mM DTT, 4% glycerol, room temperature, 30 min; GST-TFs on glutathione beads, 16-mer random dsDNA library, 0.1% formaldehyde crosslink after washing; high values mean tight binding
# FEV = target: T1, FEV (Homo sapiens, UniProt Q99581 1-238); conditions: protein: recombinant; tags: N-terminal GST; dsDNA, one strand shown
# T1 sequence: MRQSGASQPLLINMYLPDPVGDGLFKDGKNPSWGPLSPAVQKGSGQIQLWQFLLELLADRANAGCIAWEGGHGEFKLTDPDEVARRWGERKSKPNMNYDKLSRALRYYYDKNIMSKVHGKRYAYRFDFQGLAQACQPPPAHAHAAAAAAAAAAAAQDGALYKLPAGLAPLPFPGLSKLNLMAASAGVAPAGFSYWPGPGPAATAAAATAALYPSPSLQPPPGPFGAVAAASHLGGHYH
# Outline: (§1)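 Each value of binding signal is a hexamer's read frequency for a factor divided by the same hexamer's frequency in the tag-only sample. Barcoded, bead-captured GST fusions of human transcription factors made in yeast were pooled with that sample and incubated with 200 nmole of a random double-stranded 16-mer DNA library in Tris/NaCl/DTT/glycerol buffer at room temperature for 30 min. Washing, 0.1% formaldehyde crosslinking, proximity ligation, PCR and Illumina NextSeq500 sequencing followed.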
# ETV5 = ETV5 (Homo sapiens, UniProt P41161 1-510); conditions: protein: recombinant; tags: N-terminal GST; dsDNA, one strand shown
# Chain of ETV5 (P41161 whole entry): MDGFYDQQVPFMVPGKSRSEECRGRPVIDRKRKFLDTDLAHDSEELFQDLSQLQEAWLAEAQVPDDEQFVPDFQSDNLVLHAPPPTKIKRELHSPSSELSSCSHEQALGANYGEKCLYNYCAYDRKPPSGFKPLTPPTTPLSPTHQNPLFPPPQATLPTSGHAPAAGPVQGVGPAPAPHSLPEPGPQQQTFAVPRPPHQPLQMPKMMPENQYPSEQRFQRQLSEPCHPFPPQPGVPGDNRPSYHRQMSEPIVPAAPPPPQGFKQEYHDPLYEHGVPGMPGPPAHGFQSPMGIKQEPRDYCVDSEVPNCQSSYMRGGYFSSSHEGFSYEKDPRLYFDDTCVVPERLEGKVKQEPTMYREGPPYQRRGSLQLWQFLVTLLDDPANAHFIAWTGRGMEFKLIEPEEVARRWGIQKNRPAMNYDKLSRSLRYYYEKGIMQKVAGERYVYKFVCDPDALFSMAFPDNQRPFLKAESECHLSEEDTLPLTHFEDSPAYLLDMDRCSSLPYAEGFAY
# Outline: as §1
# HSF1 = HSF1 (Homo sapiens, UniProt Q00613 1-529); conditions: protein: recombinant; tags: N-terminal GST; chain copies: 3; dsDNA, one strand shown
# Chain of HSF1 (Q00613 whole entry): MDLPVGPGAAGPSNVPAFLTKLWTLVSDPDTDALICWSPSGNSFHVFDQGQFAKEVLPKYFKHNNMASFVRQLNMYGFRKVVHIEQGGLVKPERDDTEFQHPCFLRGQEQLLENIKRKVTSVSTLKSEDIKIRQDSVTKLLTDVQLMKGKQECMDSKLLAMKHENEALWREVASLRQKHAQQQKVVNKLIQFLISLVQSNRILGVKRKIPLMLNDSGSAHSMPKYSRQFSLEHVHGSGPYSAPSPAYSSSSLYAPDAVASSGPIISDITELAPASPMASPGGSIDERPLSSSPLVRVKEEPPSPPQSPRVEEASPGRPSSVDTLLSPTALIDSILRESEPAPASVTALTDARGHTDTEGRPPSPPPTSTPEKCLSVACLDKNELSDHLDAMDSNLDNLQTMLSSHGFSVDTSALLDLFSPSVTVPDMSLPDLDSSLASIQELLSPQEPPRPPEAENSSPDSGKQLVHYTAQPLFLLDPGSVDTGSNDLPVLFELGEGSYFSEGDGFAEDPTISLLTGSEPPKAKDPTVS
# Outline: as §1
# SPIC = target: T2, SPIC (Homo sapiens, UniProt Q8N5J4 1-248); conditions: protein: recombinant; tags: N-terminal GST; dsDNA, one strand shown
# T2 sequence: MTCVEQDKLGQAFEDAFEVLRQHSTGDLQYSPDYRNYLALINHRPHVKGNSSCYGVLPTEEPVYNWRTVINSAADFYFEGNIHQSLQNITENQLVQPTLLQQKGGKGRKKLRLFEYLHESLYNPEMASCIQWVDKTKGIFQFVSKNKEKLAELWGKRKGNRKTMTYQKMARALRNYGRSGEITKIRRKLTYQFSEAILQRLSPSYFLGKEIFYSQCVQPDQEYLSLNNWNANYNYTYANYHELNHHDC
# Outline: as §1
# ELF4 = ELF4 (Homo sapiens, UniProt Q99607 1-663); conditions: protein: recombinant; tags: N-terminal GST; dsDNA, one strand shown
# Chain of ELF4 (Q99607 whole entry): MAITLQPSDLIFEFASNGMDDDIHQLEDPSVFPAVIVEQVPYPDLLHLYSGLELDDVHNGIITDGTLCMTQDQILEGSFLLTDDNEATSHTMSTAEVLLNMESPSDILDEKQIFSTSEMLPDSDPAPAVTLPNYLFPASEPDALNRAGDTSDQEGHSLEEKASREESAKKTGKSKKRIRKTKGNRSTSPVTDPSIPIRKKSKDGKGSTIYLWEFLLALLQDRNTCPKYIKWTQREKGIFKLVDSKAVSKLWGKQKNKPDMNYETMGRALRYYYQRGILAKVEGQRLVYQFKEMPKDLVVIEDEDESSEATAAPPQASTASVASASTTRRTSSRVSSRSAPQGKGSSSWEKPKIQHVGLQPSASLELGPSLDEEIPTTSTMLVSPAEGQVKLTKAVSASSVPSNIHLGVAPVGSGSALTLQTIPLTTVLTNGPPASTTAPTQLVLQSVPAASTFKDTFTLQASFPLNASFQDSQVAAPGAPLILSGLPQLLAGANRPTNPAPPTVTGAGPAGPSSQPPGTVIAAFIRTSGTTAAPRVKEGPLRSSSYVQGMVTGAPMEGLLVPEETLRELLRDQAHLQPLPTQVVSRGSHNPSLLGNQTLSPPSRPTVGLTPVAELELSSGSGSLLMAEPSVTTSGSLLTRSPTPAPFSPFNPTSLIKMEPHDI
# Outline: as §1
# ELK4 = target: T3, ELK4 (Homo sapiens, UniProt P28324-2 1-405); conditions: protein: recombinant; tags: N-terminal GST; dsDNA, one strand shown
# T3 sequence: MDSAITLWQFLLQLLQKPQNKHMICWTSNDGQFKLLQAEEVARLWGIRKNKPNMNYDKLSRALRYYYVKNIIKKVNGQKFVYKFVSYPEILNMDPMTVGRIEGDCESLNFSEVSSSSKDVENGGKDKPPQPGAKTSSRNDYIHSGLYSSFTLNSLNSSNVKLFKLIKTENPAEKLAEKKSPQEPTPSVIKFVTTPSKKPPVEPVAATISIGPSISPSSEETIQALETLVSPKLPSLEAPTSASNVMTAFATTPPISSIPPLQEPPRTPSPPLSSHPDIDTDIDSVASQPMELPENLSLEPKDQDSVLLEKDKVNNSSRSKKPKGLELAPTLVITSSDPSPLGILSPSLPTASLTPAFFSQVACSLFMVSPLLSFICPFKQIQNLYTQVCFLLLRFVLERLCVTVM
# Outline: as §1
# ETV2 = target: T4, ETV2 (Homo sapiens, UniProt O00321 1-342); conditions: protein: recombinant; tags: N-terminal GST; dsDNA, one strand shown
# T4 sequence: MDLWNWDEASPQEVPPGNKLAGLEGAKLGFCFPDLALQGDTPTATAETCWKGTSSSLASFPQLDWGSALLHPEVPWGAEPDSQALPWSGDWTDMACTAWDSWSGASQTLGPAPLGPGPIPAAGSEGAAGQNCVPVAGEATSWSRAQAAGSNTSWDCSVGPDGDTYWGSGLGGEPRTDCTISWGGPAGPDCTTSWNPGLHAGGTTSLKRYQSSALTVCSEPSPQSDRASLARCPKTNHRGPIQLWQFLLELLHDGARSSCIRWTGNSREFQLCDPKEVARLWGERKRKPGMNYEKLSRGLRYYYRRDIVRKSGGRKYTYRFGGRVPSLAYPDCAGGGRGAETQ
# Outline: as §1
# ELF3 = target: T5, ELF3 (Homo sapiens, UniProt P78545 1-371); conditions: protein: recombinant; tags: N-terminal GST; dsDNA, one strand shown
# T5 sequence: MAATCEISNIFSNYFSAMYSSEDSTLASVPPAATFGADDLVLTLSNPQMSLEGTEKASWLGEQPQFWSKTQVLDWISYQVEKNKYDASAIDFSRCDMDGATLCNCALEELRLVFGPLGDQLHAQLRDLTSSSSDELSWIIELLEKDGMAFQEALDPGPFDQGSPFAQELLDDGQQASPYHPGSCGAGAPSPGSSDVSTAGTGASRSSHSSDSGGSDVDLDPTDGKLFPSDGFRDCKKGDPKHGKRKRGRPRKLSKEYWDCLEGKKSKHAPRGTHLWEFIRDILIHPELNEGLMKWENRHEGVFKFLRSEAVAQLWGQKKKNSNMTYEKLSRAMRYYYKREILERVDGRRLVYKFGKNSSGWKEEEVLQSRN
# Outline: as §1
# CRX = CRX (Homo sapiens, UniProt O43186 1-299); conditions: protein: recombinant; tags: N-terminal GST; dsDNA, one strand shown
# Chain of CRX (O43186 whole entry): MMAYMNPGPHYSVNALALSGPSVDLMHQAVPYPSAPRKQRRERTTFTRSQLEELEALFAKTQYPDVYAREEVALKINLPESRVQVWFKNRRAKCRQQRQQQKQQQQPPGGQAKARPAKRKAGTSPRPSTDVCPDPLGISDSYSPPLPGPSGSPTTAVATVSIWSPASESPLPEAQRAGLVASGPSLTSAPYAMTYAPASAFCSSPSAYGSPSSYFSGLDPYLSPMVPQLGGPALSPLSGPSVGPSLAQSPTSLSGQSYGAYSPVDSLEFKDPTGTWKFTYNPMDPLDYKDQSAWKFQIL
# Outline: as §1
# ETV1 = ETV1 (Homo sapiens, UniProt P50549 1-477); conditions: protein: recombinant; tags: N-terminal GST; dsDNA, one strand shown
# Chain of ETV1 (P50549 whole entry): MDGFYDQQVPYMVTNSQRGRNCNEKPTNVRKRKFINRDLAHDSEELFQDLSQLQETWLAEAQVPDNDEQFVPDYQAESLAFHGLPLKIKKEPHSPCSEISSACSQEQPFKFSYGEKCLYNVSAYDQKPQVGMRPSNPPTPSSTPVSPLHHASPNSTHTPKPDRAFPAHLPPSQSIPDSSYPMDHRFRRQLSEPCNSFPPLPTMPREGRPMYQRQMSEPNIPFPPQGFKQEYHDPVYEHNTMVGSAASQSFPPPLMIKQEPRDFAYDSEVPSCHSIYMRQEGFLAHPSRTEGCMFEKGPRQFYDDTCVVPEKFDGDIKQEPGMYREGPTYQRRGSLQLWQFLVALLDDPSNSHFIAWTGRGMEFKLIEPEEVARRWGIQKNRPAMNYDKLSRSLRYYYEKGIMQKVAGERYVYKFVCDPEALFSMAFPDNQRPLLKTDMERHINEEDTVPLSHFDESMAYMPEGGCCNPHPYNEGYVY
# Outline: as §1
# ERF = target: T6, ERF (Homo sapiens, UniProt P50548 1-548); conditions: protein: recombinant; tags: N-terminal GST; dsDNA, one strand shown
# T6 sequence: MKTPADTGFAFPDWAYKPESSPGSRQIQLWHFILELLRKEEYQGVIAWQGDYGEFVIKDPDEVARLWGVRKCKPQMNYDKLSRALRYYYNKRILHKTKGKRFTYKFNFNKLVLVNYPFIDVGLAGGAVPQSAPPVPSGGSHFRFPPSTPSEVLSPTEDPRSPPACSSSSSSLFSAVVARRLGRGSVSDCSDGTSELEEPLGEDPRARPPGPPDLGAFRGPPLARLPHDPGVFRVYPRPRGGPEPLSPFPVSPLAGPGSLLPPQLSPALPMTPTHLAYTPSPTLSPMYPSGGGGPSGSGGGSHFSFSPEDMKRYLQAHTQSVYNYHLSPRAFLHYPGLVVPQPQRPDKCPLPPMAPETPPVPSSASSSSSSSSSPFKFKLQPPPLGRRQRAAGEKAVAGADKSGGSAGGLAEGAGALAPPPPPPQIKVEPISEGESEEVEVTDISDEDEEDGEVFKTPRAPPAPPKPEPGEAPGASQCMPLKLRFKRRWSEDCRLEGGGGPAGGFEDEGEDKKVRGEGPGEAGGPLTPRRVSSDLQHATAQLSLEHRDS
# Outline: as §1
# ETV3L = target: T7, ETV3L (Homo sapiens, UniProt Q6ZN32 1-361); conditions: protein: recombinant; tags: N-terminal GST; dsDNA, one strand shown
# T7 sequence: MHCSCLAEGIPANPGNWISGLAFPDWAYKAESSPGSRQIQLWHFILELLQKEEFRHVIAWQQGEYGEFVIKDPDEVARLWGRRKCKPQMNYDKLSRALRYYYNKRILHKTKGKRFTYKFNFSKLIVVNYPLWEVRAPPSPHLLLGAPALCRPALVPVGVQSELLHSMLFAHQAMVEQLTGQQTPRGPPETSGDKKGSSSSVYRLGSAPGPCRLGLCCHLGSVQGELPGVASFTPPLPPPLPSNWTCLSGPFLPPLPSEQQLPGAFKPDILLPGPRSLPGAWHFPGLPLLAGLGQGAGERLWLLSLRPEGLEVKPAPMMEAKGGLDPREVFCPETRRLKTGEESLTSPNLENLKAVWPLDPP
# Outline: as §1
# ETS2 = target: T8, ETS2 (Homo sapiens, UniProt P15036 1-469); conditions: protein: recombinant; tags: N-terminal GST; dsDNA, one strand shown
# T8 sequence: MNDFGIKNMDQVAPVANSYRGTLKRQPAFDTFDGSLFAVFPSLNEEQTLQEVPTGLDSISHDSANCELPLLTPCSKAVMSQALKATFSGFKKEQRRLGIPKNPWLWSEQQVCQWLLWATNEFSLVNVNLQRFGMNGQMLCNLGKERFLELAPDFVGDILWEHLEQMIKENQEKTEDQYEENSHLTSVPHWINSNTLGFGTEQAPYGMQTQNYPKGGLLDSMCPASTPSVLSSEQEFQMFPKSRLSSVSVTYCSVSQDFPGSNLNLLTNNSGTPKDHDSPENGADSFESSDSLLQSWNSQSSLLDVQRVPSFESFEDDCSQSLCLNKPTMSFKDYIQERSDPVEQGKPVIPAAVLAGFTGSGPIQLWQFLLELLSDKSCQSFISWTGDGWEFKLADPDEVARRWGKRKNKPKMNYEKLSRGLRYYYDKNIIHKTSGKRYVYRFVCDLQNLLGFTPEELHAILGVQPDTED
# Outline: as §1
# SPDEF = target: T9, SPDEF (Homo sapiens, UniProt O95238 1-335); conditions: protein: recombinant; tags: N-terminal GST; dsDNA, one strand shown
# T9 sequence: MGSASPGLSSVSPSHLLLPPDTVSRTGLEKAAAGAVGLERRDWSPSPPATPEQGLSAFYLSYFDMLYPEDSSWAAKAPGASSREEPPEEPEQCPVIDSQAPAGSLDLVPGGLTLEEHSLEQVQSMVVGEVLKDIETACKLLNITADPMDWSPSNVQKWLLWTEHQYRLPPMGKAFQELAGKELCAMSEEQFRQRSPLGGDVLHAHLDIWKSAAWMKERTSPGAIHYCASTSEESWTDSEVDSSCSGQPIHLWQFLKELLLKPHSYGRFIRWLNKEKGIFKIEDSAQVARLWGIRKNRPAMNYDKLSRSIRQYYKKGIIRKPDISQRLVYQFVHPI
# Outline: as §1
# ETV7 = target: T10, ETV7 (Homo sapiens, UniProt Q9Y603 1-341); conditions: protein: recombinant; tags: N-terminal GST; dsDNA, one strand shown
# T10 sequence: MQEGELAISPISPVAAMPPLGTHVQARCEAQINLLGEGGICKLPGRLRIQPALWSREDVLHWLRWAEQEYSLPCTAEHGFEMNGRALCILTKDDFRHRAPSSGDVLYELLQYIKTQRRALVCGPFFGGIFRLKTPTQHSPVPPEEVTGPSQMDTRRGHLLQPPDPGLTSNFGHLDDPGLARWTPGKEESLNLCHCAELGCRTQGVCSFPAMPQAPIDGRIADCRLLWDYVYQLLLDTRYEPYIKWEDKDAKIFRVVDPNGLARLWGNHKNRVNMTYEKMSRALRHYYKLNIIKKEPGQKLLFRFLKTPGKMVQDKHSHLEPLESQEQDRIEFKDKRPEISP
# Outline: as §1
# ELF5 = target: T11, ELF5 (Homo sapiens, UniProt Q9UKW6-2 1-255); conditions: protein: recombinant; tags: N-terminal GST; dsDNA, one strand shown
# T11 sequence: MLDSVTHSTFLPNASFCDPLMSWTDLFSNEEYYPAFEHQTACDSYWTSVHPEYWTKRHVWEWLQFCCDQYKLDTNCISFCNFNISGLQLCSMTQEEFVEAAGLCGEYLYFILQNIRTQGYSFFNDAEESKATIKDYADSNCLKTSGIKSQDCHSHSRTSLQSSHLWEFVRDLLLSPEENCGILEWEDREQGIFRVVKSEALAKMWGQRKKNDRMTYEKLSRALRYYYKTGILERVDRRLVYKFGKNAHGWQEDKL
# Outline: as §1
# ETV3 = target: T12, ETV3 (Homo sapiens, UniProt P41162-2 1-143); conditions: protein: recombinant; tags: N-terminal GST; dsDNA, one strand shown
# T12 sequence: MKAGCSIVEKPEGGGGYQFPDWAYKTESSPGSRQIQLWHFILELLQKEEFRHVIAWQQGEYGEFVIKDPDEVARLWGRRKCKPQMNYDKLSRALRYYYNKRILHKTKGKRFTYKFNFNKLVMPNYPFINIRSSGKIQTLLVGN
# Outline: as §1
# ETV6 = ETV6 (Homo sapiens, UniProt P41212 1-452); conditions: protein: recombinant; tags: N-terminal GST; dsDNA, one strand shown
# Chain of ETV6 (P41212 whole entry): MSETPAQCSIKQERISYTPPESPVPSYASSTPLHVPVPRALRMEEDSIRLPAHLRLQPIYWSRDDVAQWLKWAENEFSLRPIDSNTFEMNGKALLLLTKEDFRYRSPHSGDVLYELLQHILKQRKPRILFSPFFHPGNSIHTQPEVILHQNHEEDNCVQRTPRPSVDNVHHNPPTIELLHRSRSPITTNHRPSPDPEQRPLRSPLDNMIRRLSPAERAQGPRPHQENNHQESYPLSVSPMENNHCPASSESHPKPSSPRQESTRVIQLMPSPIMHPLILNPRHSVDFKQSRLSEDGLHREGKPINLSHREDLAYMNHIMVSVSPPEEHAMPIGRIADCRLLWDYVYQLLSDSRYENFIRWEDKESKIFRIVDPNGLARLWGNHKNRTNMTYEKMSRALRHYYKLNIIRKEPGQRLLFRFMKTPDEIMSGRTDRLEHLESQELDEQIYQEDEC
# Outline: as §1
sequence,measurement,setting,value
TCACTC,binding signal,FEV,"1.23 fold enrichment (6-mer frequency, TF over GST control)"
same,binding signal,ETV5,"1.19 fold enrichment (6-mer frequency, TF over GST control)"
same,binding signal,HSF1,"1.11 fold enrichment (6-mer frequency, TF over GST control)"
same,binding signal,SPIC,"1.3 fold enrichment (6-mer frequency, TF over GST control)"
same,binding signal,ELF4,"1.24 fold enrichment (6-mer frequency, TF over GST control)"
same,binding signal,ELK4,"1.34 fold enrichment (6-mer frequency, TF over GST control)"
same,binding signal,ETV2,"1.35 fold enrichment (6-mer frequency, TF over GST control)"
same,binding signal,ELF3,"1.26 fold enrichment (6-mer frequency, TF over GST control)"
same,binding signal,CRX,"1.05 fold enrichment (6-mer frequency, TF over GST control)"
same,binding signal,ETV1,"1.18 fold enrichment (6-mer frequency, TF over GST control)"
same,binding signal,ERF,"1.27 fold enrichment (6-mer frequency, TF over GST control)"
same,binding signal,ETV3L,"1.16 fold enrichment (6-mer frequency, TF over GST control)"
same,binding signal,ETS2,"1.23 fold enrichment (6-mer frequency, TF over GST control)"
same,binding signal,SPDEF,"1.12 fold enrichment (6-mer frequency, TF over GST control)"
same,binding signal,ETV7,"1.2 fold enrichment (6-mer frequency, TF over GST control)"
same,binding signal,ELF5,"1.1 fold enrichment (6-mer frequency, TF over GST control)"
same,binding signal,ETV3,"1.22 fold enrichment (6-mer frequency, TF over GST control)"
same,binding signal,ETV6,"1.19 fold enrichment (6-mer frequency, TF over GST control)"
